Tb PYK inh = blocks Trypanosoma brucei pyruvate kinase; Q57TT1; TbPYK enzyme, Kinase-Glo Plus ATP luminescence, 45 min; Potency, µM (series often up to 76.8 µM), for the others: top-dose activity, negative = inhibition, actives largely listed as inhibitors; 0.12% of 410,000 active; AID 624173; also: nearly all actives have a fitted effect of over 50% in size
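Luminescent Kinase-Glo Plus end-point after 45 min room-temperature reaction of T. brucei pyruvate kinase started with 130 uM ADP (final). Buffer TEA 50 mM pH 7.2 with KCl, MgCl2, BSA, Tween-20; titration-based qHTS with fitted concentration-effect curves.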
Sm TGR inh = blocks Schistosoma mansoni thioredoxin glutathione reductase. 3% of 360,000 active. purified TGR, DTNB reduction, TNB absorbance 405 nm. Potency, µM (highest dose often 114 µM), for inactives: at the highest dose activity change, negative = inhibition, actives largely listed as inhibitors. Q962Y6; also: nearly all actives have a fitted effect of over 60% in size
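First, TGR (20 nM dispensed) and NADPH were mixed with compound. Second, a 15 min room-temperature incubation followed. Third, further NADPH and then DTNB were added to start the reaction. Finally, TNB absorbance was monitored kinetically.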
AMA1 RON2 block = AMA1-RON2 (P. falciparum) interaction inhibition; AlphaScreen AMA1-biotinylated RON2 peptide binding; Potency, µM (highest dose often 58.2 µM), for inactives: at the top dose activity change, negative = inhibition, hits mostly inhibitors; AID 720542; 0.2% of 360,000 active;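 also: 0% = vehicle wells and -100% = peptide control; nearly all actives have a fitted effect of over 45% in size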
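AMA1 (3D7) with his tag at 25 nM final met compounds first, then biotinylated RON2 peptide at 25 nM; detection used donor plus acceptor beads, 10 µg/mL apiece, read by AlphaScreen after 30 min at room temperature.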
RE007 growth inh = less growth of the S. pombe RE007 Vpr strain; 0.21% of 360,000 active; Potency, µM (top dose mostly 92.2 µM), for inactives: at the top dose activity change, negative = less growth, hits mostly inhibitors; S. pombe RE007 Vpr strain, BacTiter-Glo ATP luminescence, 24 h; active = well fitted falling curve with a large enough effect; inconclusive = small, poorly fitted or top-dose-only effect; inactive = no such curve, though single readings can be large or run the other way; also: nearly all actives have a fitted effect of over 50% in size
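Fission yeast strain RE007, carrying one chromosomally integrated HIV-1 vpr copy, was seeded at OD 0.01 in PMG+AL medium with 23 nL pinned compound. After 24 h at 30 °C and 99% humidity, viability was read by BacTiter-Glo luminescence.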
LmPK inh = LmPK (Leishmania mexicana) enzyme inhibition; Q27686; purified LmPK, Kinase-Glo ATP luminescence, 1 h; Potency, µM (top dose mostly 57.5 µM), for the others: at the highest dose activity change, negative = inhibition, usual class: inhibitors; 0.37% of 290,000 active; AID 1721
Target sequence (Q27686 whole entry, looked up): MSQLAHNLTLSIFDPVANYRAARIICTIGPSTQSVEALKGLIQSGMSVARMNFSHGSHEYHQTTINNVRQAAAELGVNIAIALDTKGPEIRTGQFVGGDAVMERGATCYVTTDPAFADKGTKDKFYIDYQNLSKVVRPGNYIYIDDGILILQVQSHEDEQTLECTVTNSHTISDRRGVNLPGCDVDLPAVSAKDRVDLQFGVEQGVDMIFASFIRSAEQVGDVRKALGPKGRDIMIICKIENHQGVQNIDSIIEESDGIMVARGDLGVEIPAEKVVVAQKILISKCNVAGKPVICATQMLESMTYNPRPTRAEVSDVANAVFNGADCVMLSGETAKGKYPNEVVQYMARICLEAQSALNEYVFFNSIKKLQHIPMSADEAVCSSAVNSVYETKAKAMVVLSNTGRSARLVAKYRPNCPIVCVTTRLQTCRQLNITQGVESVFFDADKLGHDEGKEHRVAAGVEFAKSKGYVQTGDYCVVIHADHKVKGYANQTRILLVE
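0.1 nM LmPK, 0.5 mM PEP, 0.1 mM ADP; 50 mM imidazole pH 7.2, 7 mM MgCl2, 50 mM KCl; 1 h RT. Kinase-Glo luminescence readout, normalized to no-enzyme (full inhibition) and uninhibited wells.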
Starred values were filed as active, the others as inactive; ? = inconclusive; . = no result given; [ ] = dose if it differs, or a comment. Sampled rows, rich in hits. Any-hit rate of the full collection: about 3.2%. Unless noted, calls follow the shape of the dose curve; as a rule, active = well fitted curve in the direction sought with a large enough effect; inconclusive = small, poorly fitted or top-dose-only effect, or another doubt; inactive = no such curve, though single readings can be large; an effect the other way counts as inactive or inconclusive. Unless noted, % is scaled to controls: 0 for no effect and ±100 for the full control effect; potency is read from the fitted curve at half-maximal effect.

SMILES | Tb PYK inh | Sm TGR inh | AMA1 RON2 block | RE007 growth inh | LmPK inh
Cc1ccccc1-c1cc2nc(NCc3ccccc3)n(C)c(=O)c2s1 | 3% | . | 0% | 7% | .
Cc1ccccc1N=Nc1ccc(O)c2ncccc12 | -19% | -2% | 26%[11.6 µM] | 6% | -1%
C=CCn1c(-c2ccccc2)c[nH]c1=S | ? | 1% | 28% | 11% | 13µM*
COc1ccccc1CNC(=O)CN1C(=O)COc2ccc(S(=O)(=O)Nc3ccccc3)cc21 | 6% | -11% | . | . | .
S=c1[nH]nc([C@@H]2C[C@H]2c2ccccc2)n1-c1ccccc1Cl | 5µM* | 6% | 77% | 29% | 13µM*
O=S(=O)(NCC(c1ccc2c(c1)OCO2)N1CCOCC1)c1ccc(Br)cc1 (stereo not drawn) | 3% | -9% | 7% | -10% | .
COc1ccc(OCC#CCN2CC(C)OC(C)C2)cc1 (stereo not drawn) | 3% | 7.1µM* | 11% | 13% | 0%
COc1ccccc1CNC(=O)C(=O)Nc1nccs1 | -15% | 45µM* | 7% | -9% | 8%
CC(=O)/C=C/c1ccc(C)o1 | -21% | 7.1µM* | -4% | 2% | 12%
COc1cc(CCC(=O)NCc2ccc3c(c2)CCN3C(=O)c2cccc(C)c2)cc(OC)c1OC | 3% | -13% | . | . | .
Cc1ccc2ccc(C(Nc3ccccc3)c3ccccc3)c(O)c2n1 (stereo not drawn) | . | . | 47% | -10% | .
Cc1ccc(Cl)cc1N1CCN(C(=O)COc2cc(=O)n(C)c3ccccc23)CC1 | 5% | 6% | . | . | .
Cn1c(=O)c(C(=O)NNC(=O)c2cccc(Cl)c2)c(O)c2ccccc21 | 0% | 8% | 32% | 13µM* | 2%
COc1ccc(OC)c(/C=C/C(=O)Nc2ccc(C(=O)OCCC(C)C)cc2)c1 | -5% | 0% | . | . | .
COc1ccc(Br)cc1CNC(=O)c1nn(-c2ccc(C)cc2)c(=O)c2c1c1ccccc1n2C | -4% | 2% | . | . | .
Cc1ncc(CO)c2c1Oc1nc(-c3ccccc3)nc(SCC(=O)N3CCOCC3)c1C2 | 5% | 32µM* | -11% | 12% | -1%
CC(C)CCNC(=O)c1cnn2c(C(F)(F)F)cc(-c3ccco3)nc12 | -27% | 20µM* | 53% | -1% | 3%
CCOc1ccc(-c2nc(S(=O)(=O)c3ccccc3)c(N3CCC(C(N)=O)CC3)o2)cc1 | 15% | 35µM* | -1% | -10% | -3%
O=C1c2cccc(O)c2C(=O)c2c(O)cccc21 | -3% | -16% | . | . | 3%
CC(C)=CC(=O)Nc1ccccc1C(N)=O | 2% | 0% | 6.7µM* | 8% | -11%
COC(=O)CSc1ccccc1C(=O)OC | 3% | 32% | 9% | -5% | -3%
COc1cc(Nc2nc3ccccc3c3nnc(C)n23)cc(OC)c1 | 0%[15.4 µM] | -3% | . | . | .
Cc1ccc(C(=O)O/N=C(\N)c2ccccn2)c(C)c1 | ? | 5% | 20% | 35µM* | 6.3µM*
Cc1cc(Nc2ccccc2C(=O)O)ccc1Cl | -6% | . | . | . | .
Cc1ccc(N/N=C2/CCCNC2=O)cc1 | -7% | 32µM* | -1% | 8% | 0%
SMILES | Tb PYK inh | Sm TGR inh | AMA1 RON2 block | RE007 growth inh | LmPK inh
Cc1ccc(S(=O)(=O)CC(=O)Nc2sc3c(c2C#N)CCCC3)cc1 | 7%[15.4 µM] | -6% | . | . | .
COCCn1nnnc1C(c1ccc2ncccc2c1)N1CCN(c2ccccc2F)CC1 (stereo not drawn) | -5% | 1% | ? | -12% | 2%
CC(C)Oc1ccc(CNC(=O)Cn2nc(N3CCN(c4ccccc4)CC3)ccc2=O)cc1 | -1% | -8% | . | . | .
CCn1c(CNC(=O)Cc2ccc(OC)cc2)nnc1SCC(=O)c1ccccc1 | -24% | 32µM* | -11% | -18% | 1%
Cc1ccc(S(=O)(=O)Nc2nc3n(n2)C(c2ccc(Cl)cc2)C=C(c2ccccc2)N3)cc1 (stereo not drawn) | -4% | 2% | . | . | .
CCOC(=O)C(NC(=O)c1ccccc1Cl)(Nc1sc2c(c1C(N)=O)CCC2)C(F)(F)F (stereo not drawn) | -16% | 40µM* | 13% | 7% | 1%
CC(C)OCCCn1c(-c2ccco2)nc2nc3ccccc3nc21 | 1% | 50µM* | 6% | 4% | -2%
Cc1ccc(SC2=C(N(C)C)C(=O)c3ccccc3C2=O)cc1 | -19% | . | 8.9µM* | ? | .
O=S(=O)(O)c1cccc(N=Nc2c(O)ccc3ccccc23)c1 | -12% | 20µM* | -25% | -20% | ?
CCOC(=O)NNc1ccc(N(CC)CC(C)O)nn1 (stereo not drawn) | 0% | . | . | . | .
O=C(Nc1ccc2c(c1)OCCO2)NC1(C(F)(F)F)Oc2ccccc2O1 | -7% | 40µM* | -4% | 16% | ?
Cc1ccc(CN(C(=O)c2ccccc2F)c2ccccn2)o1 | -21% | 45µM* | . | . | .

Assay outcomes as filed in PubChem BioAssay.
